Only some compounds are listed: those with a hit (about 1.2% of all), similar ones and a draw of the others.
NR5A2 inv ag = NR5A2 inverse agonism in reporter assay; O00482; AID 602396; inhibition, % at 3.6 µM; HEK293T StAR-luciferase reporter, LRH-1 transfected, 24 h; 360,000 compounds, 0.13% hits;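 active means inhibition above the mean inhibition of all tested compounds plus 3 SD, cut at about 73% in these data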;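 further: 0% = DMSO wells and 100% = reporter-only cells lacking LRH-1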
SRC3 inh = inhibits human SRC3 coactivator; Q9Y6Q9; HEK293 GAL4-SRC3 luciferase reporter, luminescence; inhibition, % at 3.6 µM; 360,000 compounds, 0.17% hits;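 active means inhibition above a per-campaign cutoff, the mean of all compounds plus 3 SD, cut at about 60% in these data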;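 further: 0% = DMSO-treated cells and 100% = gossypol-treated cells at 36 µM; higher means less SRC3-driven luciferase light from the GAL4 reporter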
Efflux pump mplx = antifungal efflux pump inhibition, Nile Red retention. S. cerevisiae Candida pump triplex. inhibition, % at 10 µM. 330,000 compounds, 0.44% hits;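 active means plate passing quality check with inhibition over a set limit, or well fluorescence over plate mean plus 4 SD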;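 further: Nile Red retained in pooled yeast measured as flow cytometry median fluorescence; 0% = buffer negative control and 100% = Enniatin B positive control; higher means more Nile Red kept so more efflux inhibition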
NR2F2 inh = blocks human COUP-TFII nuclear receptor. HEK293T NGFI-A luciferase reporter, luminescence. inhibition, % at 8.6 µM. 370,000 compounds, 0.7% hits;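 active means inhibition above a per-plate cutoff, mean inhibition of test wells between control levels plus 3 SD, cut at about 38% in these data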;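 further: cells cotransfected with COUP-TFII expression vector driving the NGFI-A reporter; 0% = median of COUP-TF2 test wells and 100% = reporter-only cells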
Target sequence (P24468 whole entry, looked up): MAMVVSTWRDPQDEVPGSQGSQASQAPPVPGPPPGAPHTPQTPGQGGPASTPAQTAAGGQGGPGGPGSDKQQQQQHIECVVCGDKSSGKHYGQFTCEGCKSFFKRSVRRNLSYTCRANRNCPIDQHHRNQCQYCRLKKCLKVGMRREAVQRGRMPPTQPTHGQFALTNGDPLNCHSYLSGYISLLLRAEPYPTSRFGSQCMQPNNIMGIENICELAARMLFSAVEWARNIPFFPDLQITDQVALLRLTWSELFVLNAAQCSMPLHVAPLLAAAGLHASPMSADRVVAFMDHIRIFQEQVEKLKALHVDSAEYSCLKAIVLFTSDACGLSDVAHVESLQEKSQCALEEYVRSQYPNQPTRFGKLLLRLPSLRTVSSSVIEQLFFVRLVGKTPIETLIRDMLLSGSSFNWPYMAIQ
NCOA1 inh = inhibitors of human steroid receptor coactivator 1 (SRC1). HEK293 GAL4-SRC1 luciferase reporter, luminescence. inhibition, % at 3.6 µM. 360,000 compounds, 0.12% hits. AID 588354;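 active means inhibition above the campaign mean plus 3 SD, with each screening campaign given its own cutoff, cut at about 60% in these data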;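 further: 0% = DMSO treated cells and 100% = gossypol at 36 µM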
NCOA2 inhibitor = human SRC2 (NCOA2) inhibition | Q15596 | HEK293 GAL4-SRC2 luciferase reporter, luminescence | inhibition, % at 9 µM | 370,000 compounds, 0.17% hits;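 active means inhibition above the mean inhibition of all tested compounds plus 3 SD, set per campaign, cut at about 52% in these data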;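 further: 0% = DMSO treated cells and 100% = cells given Gossypol at 36 µM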
Starred values were filed as active, the others as inactive; nt = no result given.

SMILES	NR5A2 inv ag	SRC3 inh	Efflux pump mplx	NR2F2 inh	NCOA1 inh	NCOA2 inhibitor
CC1(C)C(C(=O)N2CCN(c3ccc(Cl)cc3)CC2)C1(C)C	-15	7	0	-1	-22	7
Cc1nc2c(=O)n(C)c(=O)nc-2n(C)n1	95*	92*	0	64*	87*	75*
CN1/C(=C\C=Nc2ccccc2)C(C)(C)c2ccccc21	12	7	0	9	4	14
CC=CC(C)=CC(C)C(=O)CC(O)CC1CC(=O)NC(=O)C1 (stereo unspecified)	41	0	nt	39*	21	-13
CCOC(=O)[C@]12Cc3c(cc(OC)c(OC)c3OC)[C@H]1N(C1CCCCC1)C(=O)c1ccccc12	48	nt	nt	60*	nt	-5
COC(=O)C1CN(C#N)N(c2ccc(Cl)cc2)C12c1ccccc1-c1ccccc12 (stereo unspecified)	28	73*	0	nt	-27	nt
C[C@H]1CCC/C=C/C2C[C@H](O)CC2[C@H](O)/C=C/C(=O)O1 (stereo partly specified)	89*	67*	0	nt	21	nt
CN(C=O)CP(=O)(O)CN(C)C=O	8	2	0	-1	-16	-14
COc1cc2cc(C(=O)N3CC(COS(C)(=O)=O)c4ccc(O)cc43)[nH]c2c(OC)c1OC (stereo unspecified)	65	94*	nt	nt	90*	nt
CC(=O)O[C@H]1[C@H]2O[C@]23[C@@H]2CC[C@]4(O)C[C@@H](O)CC[C@]4(C)C2CC[C@]3(C)[C@H]1c1ccc(=O)oc1 (stereo partly specified)	100*	89*	0	nt	86*	nt
CC[C@H](C)[C@@H](C(=O)N1CCCC1c1nccs1)N(C)C(=O)[C@H](CC(C)C)N(C)C(=O)[C@H](Cc1ccc(OC)cc1)N(C)C(=O)/C=C(\C)OC (stereo partly specified)	-13	1	1	-1	8	16
O=P1(NCCCl)OCCC(OO)N1CCCl (stereo unspecified)	4	nt	nt	4	nt	-12
CC1=C(C)CC2(CC1)C(=O)NC(=O)NC2=O	26	-9	nt	13	-11	-13
CN1CCN(c2ncnc3ccc(Br)cc23)CC1	16	43	0	30	51	13
C=C1C(=O)OC2CC(C)C3C=CC(=O)C3(C)C(O)C12 (stereo unspecified)	81*	42	nt	nt	36	nt
Cc1ccc(C[n+]2c(-c3ccc(C)cc3)cc(-c3ccc(C)cc3)cc2-c2ccc(C)cc2)cc1	95*	83*	2	nt	68*	nt
CC12CCC(O)CC1CCC1C2CCC2(C)C(C3=CC(=O)OC3)C(O)CC12O (stereo unspecified)	86*	67*	nt	51*	52	2
C[C@H]1CCC[C@@H](O)CCC/C=C/c2cc(O)cc(O)c2C(=O)O1	36	64*	0	34	58	21
Cc1ccccc1[N+](=O)[O-]	-5	4	0	0	6	19
CN1/C(=C\C=C\C2=[N+](C)c3ccc4ccccc4c3C2(C)C)C(C)(C)c2ccccc21	nt	nt	106*	nt	nt	nt
Cc1cc([N+](=O)[O-])c2ccccc2[n+]1[O-]	58	52	0	nt	63*	nt
CC(=O)N1CCC(N2CCCC(C(=O)c3cccc(Cl)c3)C2)CC1 (stereo unspecified)	10	12	0	-10	6	-20
OCCOCCO	23	-8	0	3	-3	-6
O=[N+]([O-])c1ccc(N(CCO)CCO)c2c1no[n+]2[O-]	83*	67*	nt	-14	55	58*
O=C1NC(=O)C2(Cc3ccccc3N3CCCC32)C(=O)N1 (stereo unspecified)	10	7	0	14	-8	11
c1cncc(CNC2CCCCC2)c1	4	11	0	11	18	18
C[C@]12CC[C@H]3C(CCC4(O)CC(O)CC[C@]34C=O)C1=CC[C@H]2c1ccc(=O)oc1 (stereo partly specified)	40	44	0	36	26	-17
CCn1nc(-c2ccccc2)nc2c(=O)n(C)c(=O)nc1-2	17	48	0	nt	40	nt
C[C@H]1[C@@H](OS(=O)(=O)O)C[C@@H]2C[C@H]([C@@H](O)c3cc(=O)[nH]c(=O)[nH]3)NC3=NC[C@H]1N32	99*	58	nt	nt	59	nt
